Consider 15 molecules from PubChem BioAssay (NCATS).

The nature of assay [1]: qHTS of pediatric cancer cell lines to identify multiple opportunities for drug repurposing: Confirmatory screen for RD cells (AID 1347124).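 Note: cells exposed to compound for 48 h before viability readout; nearly all actives have a fitted effect of over 65% in size.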 Note: potency is the fitted concentration of half-maximal effect. Summed up:
(§1)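 Cells (500-1,000/well) rested 5 h, then received compounds for 48 h; metabolically active cells were measured by CellTiter-Glo luminescence. Final concentrations spanned up to 46 µM (MIPE, 11-point) or 0.59 nM-46 µM (NPC, 8-point) in primary screens, 11-point in follow-ups.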
(In general: In qHTS, concentration-response curves come from the screen itself.)

Assay [2] in a line: qHTS of pediatric cancer cell lines to identify multiple opportunities for drug repurposing: Confirmatory screen for Rh18 cells (AID 1347125). Note: nearly all actives have a fitted effect of over 55% in size. Note: potency is the fitted concentration of half-maximal effect. Summed up: as §1
A short description of assay [3]: qHTS of pediatric cancer cell lines to identify multiple opportunities for drug repurposing: Confirmatory screen for Saos-2 cells (AID 1347127). Note: nearly all actives have a fitted effect of over 60% in size. Note: potency is the fitted concentration of half-maximal effect. Summed up:
as §1

Assay [4] concerns Zika virus NS2B-NS3 protease. In words: Primary screen GU AMC qHTS for Zika virus inhibitors (AID 1347154). Note: nearly all actives have a fitted effect of over 70% in size. Note: potency is the fitted concentration of half-maximal effect. Summed up:
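Fluorogenic AMC-substrate cleavage by noncovalent NS2B-NS3 protease complex (25 nM, pH 8.0 Tris buffer with Tween 20) followed for 15 minutes at room temperature (~20% conversion). Percent inhibition from ex340/em450 signal change, fitted by 4-parameter Hill equation.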

A short description of assay [5]: qHTS of pediatric cancer cell lines to identify multiple opportunities for drug repurposing: Confirmatory screen for Rh41 cells (AID 1347123).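 Note: 48 h compound exposure; nearly all actives have a fitted effect of over 60% in size.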 Note: potency is the fitted concentration of half-maximal effect. Summed up:
as §1

Assay [6] is described as follows: qHTS of pediatric cancer cell lines to identify multiple opportunities for drug repurposing: Confirmatory screen for Rh30 cells (AID 1347126). Note: nearly all actives have a fitted effect of over 55% in size. Summed up:
as §1

A short description of assay [7]: qHTS of pediatric cancer cell lines to identify multiple opportunities for drug repurposing: Confirmatory screen for SK-N-SH cells (AID 1347129).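 Note: cells exposed to compound for 48 h before viability read; nearly all actives have a fitted effect of over 60% in size.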 Note: potency is the fitted concentration of half-maximal effect. Summed up:
as §1

Assay [8] can be described thus: qHTS of pediatric cancer cell lines to identify multiple opportunities for drug repurposing: Confirmatory screen for OHS-50 cells (AID 1347128).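 Note: compound exposure lasted 48 h at 37 degrees C; nearly all actives have a fitted effect of over 55% in size.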 Note: potency is the fitted concentration of half-maximal effect. Summed up: as §1
The next assay has as its target Furin (Homo sapiens) (UniProt P09958). In words: Furin counterscreen qHTS for Zika virus inhibitors (AID 1347149).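 Note: purified recombinant full-length human furin enzyme at 5 nM; fluorescence gain from furin cutting a BOC-RVRR-AMC peptide substrate over 15 min; top concentration of the series differs between compounds; nearly all actives have a fitted effect of over 70% in size.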 Summed up: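 Fluorogenic cleavage of BOC-RVRR-AMC (2 microM final, Km ~15 µM) was monitored (ex 340, em 450 nm) at 37C after 15 min RT preincubation of 5 nM furin with compounds in HEPES pH 7.0 buffer with CaCl2 and Triton X-100. Percent inhibition was fitted to a 4-parameter Hill curve.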

Assay [9] deals with Zika virus NS2B-NS3 protease (linked construct). In words: Confirmatory screen NINDS AMC qHTS for Zika virus inhibitors (AID 1347152). Note: potency is the fitted concentration of half-maximal effect; nearly all actives have a fitted effect of over 70% in size. Summed up: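 In this dose-response qHTS, AMC release from 10 microM Bz-Nle-KRR-AMC by 1 nM linked protease is measured over 15 minutes (about 20% conversion) at pH 8.0. Percent inhibition is fitted to a 4-parameter Hill curve.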
A short description of assay [10]: Confirmatory screen NINDS Rhodamine qHTS for Zika virus inhibitors (AID 1347161).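 Note: purified Zika NS2B-NS3 protease with linked NS2B cofactor domain and Rhodamine110 peptide substrate; series mostly up to about 110 µM; nearly all actives have a fitted effect of over 60% in size.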 Summed up: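 qHTS dose-response: 25 nM linked protease, pH 8.0 Tris/Tween buffer, cpd titration, 15 min RT preinc, 1.5 microM Rhod110 peptide, 15 min reaction (~15% conversion), Ex480/Em540; 4-parameter Hill fit.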
Assay [11] deals with Zika virus NS2B-NS3 protease (unlinked complex). The assay is described as follows: Primary screen GU Rhodamine qHTS for Zika virus inhibitors: Unlinked NS2B-NS3 protease assay (AID 1347159). Summed up: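 Noncovalent NS2B hydrophilic domain/NS3 protease complex (25 nM final) in 10 mM Tris-HCl pH 8.0, 0.01% Tween 20, preincubated 15 min with compounds (up to 114 microM), then 1.5 microM Rhodamine110 substrate. Fluorescence change over 15 min fitted to 4-parameter Hill.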

The structures appear in SMILES notation. Records with an inconclusive call do not appear. Activity calls are given as the source filed them. Calls come from the whole dose curve; as a rule, active = well fitted curve in the direction sought with a large enough effect; inconclusive = small, poorly fitted or top-dose-only effect, or another doubt; inactive = no such curve, though single readings can be large; an effect the other way counts as inactive or inconclusive. Starred links: 1 amine or outer side, 2 acyl side, 3 side chain; linkers in the order of their positions; H or OH if unused. Positions of bridges follow the written chain, without caps; N, C: chain ends. Non-standard residues stand in square brackets, D forms with d. Residues, ends and D or L forms follow the SMILES beside them. Chains are numbered I, II in the order given. Actinocin(9to1) = Cc1c2oc3c(C)ccc(C(=O)[*:1])c3nc-2c(C(=O)[*:2])c(N)c1=O; NMeV = CN[CH](C(=O)O)C(C)C; Sar = CNCC(=O)O

Furin (Homo sapiens), sequence (P09958 whole entry, looked up): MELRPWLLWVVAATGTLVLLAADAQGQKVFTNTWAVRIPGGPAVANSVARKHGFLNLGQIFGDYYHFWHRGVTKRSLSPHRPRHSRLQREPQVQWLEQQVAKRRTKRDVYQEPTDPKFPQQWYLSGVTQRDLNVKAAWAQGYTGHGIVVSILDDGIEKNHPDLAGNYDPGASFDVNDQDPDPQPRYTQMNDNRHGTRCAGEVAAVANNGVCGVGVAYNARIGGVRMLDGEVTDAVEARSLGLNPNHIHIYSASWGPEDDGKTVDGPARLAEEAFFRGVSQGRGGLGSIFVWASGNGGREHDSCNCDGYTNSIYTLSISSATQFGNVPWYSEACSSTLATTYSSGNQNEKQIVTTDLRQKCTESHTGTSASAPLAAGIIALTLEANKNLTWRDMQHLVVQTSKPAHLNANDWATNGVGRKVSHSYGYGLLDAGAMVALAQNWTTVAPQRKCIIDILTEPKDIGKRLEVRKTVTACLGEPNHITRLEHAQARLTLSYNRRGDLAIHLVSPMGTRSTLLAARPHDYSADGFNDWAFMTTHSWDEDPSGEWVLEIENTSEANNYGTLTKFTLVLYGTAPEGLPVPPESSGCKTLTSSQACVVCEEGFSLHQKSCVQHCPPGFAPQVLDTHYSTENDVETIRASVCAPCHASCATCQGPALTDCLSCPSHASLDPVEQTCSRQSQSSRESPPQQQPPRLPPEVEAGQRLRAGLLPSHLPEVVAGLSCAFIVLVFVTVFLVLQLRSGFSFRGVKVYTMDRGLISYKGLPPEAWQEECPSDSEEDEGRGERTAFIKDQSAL

For `COc1cc([C@@H]2c3cc4c(cc3[C@H](O)[C@H]3COC(=O)[C@@H]23)OCO4)cc(OC)c1OC`, the values for the Potency in [1] and in assay [3] were 0.928 µM (active) and 0.522 µM (active), respectively. Further, the Potency result in assay [2] and in [4] was “inactive” throughout.
Take `COc1cc(C=CC(=O)CC(=O)C=Cc2ccc(O)c(OC)c2)ccc1O`: the Potency in [5] was 17 µM (active); in assay [3] it was 33.9 µM (active).
Take `Cc1c2oc3c(C)ccc(C(=O)NC4C(=O)NC(C(C)C)C(=O)N5CCCC5C(=O)N(C)CC(=O)N(C)C(C(C)C)C(=O)OC4C)c3nc-2c(C(=O)NC2C(=O)NC(C(C)C)C(=O)N3CCCC3C(=O)N(C)CC(=O)N(C)C(C(C)C)C(=O)OC2C)c(N)c1=O` (stereo not given) (I: TVP[Sar][NMeV] / II: TVP[Sar][NMeV]; ester I:1-I:C, II:1-II:C; linker I:N-II:N via Actinocin(9to1); configuration not given here): the Potency in assay [5] was 0.0185 µM (active); in [2], 0.0293 µM (active); in assay [7], 0.0187 µM (active). Besides, the Potency result in [6] and in assay [4] was “inactive” each time.
Consider `C=Cc1c(C)c2cc3nc(cc4[nH]c(cc5nc(cc1[nH]2)C(C)=C5CCC(=O)O)c(CCC(=O)OC)c4C)[C@@]1(C)C3=CC=C(C(=O)OC)[C@H]1C(=O)OC`, for which the Potency entry in assay [2], in assay [6], in [3], in assay [8] and in assay [7] was “inactive” each time.
With `O=S(=O)(O)CCSSCCS(=O)(=O)O`, the Potency entry in assay [5], in assay [1], in assay [2], in assay [3], in assay [7] and in assay [4] was “inactive” in each case.
Take `O=C1c2c(O)cccc2[C@@H]([C@@H]2O[C@H](CO)[C@@H](O)[C@H](O)[C@H]2O)c2cc(CO)cc(O)c21`: the Potency entry in assay [5], in assay [3], in [7] and in [4] was “inactive” throughout.
Consider `CN[C@H]1[C@@H](O)[C@@H]2O[C@@H]3O[C@H](C)CC(=O)[C@]3(O)O[C@@H]2[C@@H](NC)[C@H]1O`, for which the Potency entry in assay [5], in assay [1], in assay [2] and in [4] was “inactive” throughout.
`CN[C@@H]1C[C@H]2O[C@@](C)([C@H]1OC)n1c3ccccc3c3c4c(c5c6ccccc6n2c5c31)C(=O)N[C@H]4O`: the Potency was 1.04 µM (active) in [5]; 1.47 µM (active) in assay [2]; 0.585 µM (active) in [3]; 0.585 µM (active) in assay [8]; 0.332 µM (active) in [7]; 19.2 µM (active) in assay [9]. Also, the Potency in assay [4] is 21.5 µM (active). Further, the Potency result (with Furin (Homo sapiens); in assay [10]) was “inactive” in each case.
Take `CC(=O)ON=C1C(c2c(O)[nH]c3cc(Br)ccc23)=Nc2ccccc21`: the Potency in assay [2] and in [3] was 13.1 µM (active) throughout. Moreover, the Potency result in assay [4] is “inactive”.
As to `NC(=O)Nc1cc(-c2ccc(CN3CCOCC3)cc2)sc1C(N)=O`, the Potency in assay [5] and in assay [3] was 13.1 µM (active) in each case.
For `COC(=O)C1C2CC3c4[nH]c5cc(OC)ccc5c4CCN3CC2CC(OC(=O)c2cc(OC)c(OC)c(OC)c2)C1OC` (stereo not given), the Potency in [5] is 11.7 µM (active); in assay [2] it was 16.5 µM (active); in assay [3] it was 5.85 µM (active). Also, in [4], the Potency entry was “inactive”.
For the molecule `CCOC(=O)[C@@H](N)Cc1ccc(-c2cc(O[C@H](c3ccc(Cl)cc3-n3ccc(C)n3)C(F)(F)F)nc(N)n2)cc1`, the Potency in assay [5] was 14.7 µM (active); in assay [11] it was 44.7 µM (active). Further, in [4], the Potency entry is “inactive”.
`COc1cc(C[C@@H](CO)[C@H](CO)Cc2ccc(O)c(OC)c2)ccc1O`: in assay [1], the Potency was 16.5 µM (active). Moreover, the Potency entry in [2], in [8], in [7] and in assay [4] was “inactive” in each case.
Consider `COc1cc([C@@H]2c3cc4c(cc3[C@@H](O[C@@H]3O[C@@H]5CO[C@@H](c6cccs6)O[C@@H]5[C@H](O)[C@@H]3O)[C@H]3COC(=O)[C@H]23)OCO4)cc(OC)c1O`, for which the Potency in [5] is 0.585 µM (active); in [2], 1.31 µM (active). In addition, the Potency entry in [3] and in assay [4] was “inactive” throughout.
As to `CCS(=O)(=O)Nc1ccc2[nH]c(O)c(C(=Nc3ccc(CN4CCCCC4)cc3)c3ccccc3)c2c1`, the Potency in assay [5] is 0.522 µM (active); in assay [1] it was 0.737 µM (active); in [2], 4.65 µM (active); in assay [3], 0.737 µM (active). For the same molecule, in [4], the Potency result is “inactive”.
